In PubChem BioAssay (EPA / NIEHS):
Some compounds were tested as several samples or in several runs, with calls that do not always agree. Calls of active or inactive are those of the source. The calls were made as follows: active = hit-call score of the fitted dose curve at least 0.9, where 1 is the maximum; inactive = score below 0.9.

Key:
[1] = read-out: Interleukin-6 (IL6), IL6 (gene 3569); assay: BSK_CASM3C_IL6: BioMAP Diversity Plus: CASM3C Assay for Interleukin-6 (IL6) Biomarker Activity for (AID 2283040); details: primary human coronary artery smooth muscle cells; actives raise or lower the signal
[2] = read-out: Tissue plasminogen activator (tPA), PLAT (gene 5327); assay: BSK_BE3C_tPA: BioMAP Diversity Plus: BE3C Assay for Tissue plasminogen activator (tPA) Biomarker Activity (AID 2283041); details: primary human bronchial epithelial cells; actives raise or lower the signal
Procedure, shortened: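 Bidirectional curve fitting relative to DMSO defined activity, with tPA detected by ELISA in chemically treated human bronchial epithelial primary cells at 24 hours.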

[3] = read-out: Interleukin-8 (IL8), CXCL8 (gene 3576); assay: BSK_CASM3C_IL8: BioMAP Diversity Plus: CASM3C Assay for Interleukin-8 (IL8) Biomarker Activity (AID 2283042); details: primary human coronary artery smooth muscle cells; actives raise or lower the signal;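 also: IL-8 protein level quantified by ELISA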
[4] = read-out: Human Leukocyte Antigen - DR isotype (HLADR), HLA-DRA (gene 3122); assay: BSK_CASM3C_HLADR: BioMAP Diversity Plus: CASM3C Assay for Human Leukocyte Antigen - DR isotype (HLADR) Biomarker Activity (AID 2283043); details: primary human coronary artery smooth muscle cells; actives raise or lower the signal;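 also: cell-surface HLA-DR protein level quantified by ELISA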
[5] = read-out: Macrophage colony-stimulating factor (MCSF), CSF1 (gene 1435); assay: BSK_CASM3C_MCSF: BioMAP Diversity Plus: CASM3C Assay for Macrophage colony-stimulating factor (MCSF) Biomarker Activity (AID 2283044); details: primary human coronary artery smooth muscle cells; actives raise or lower the signal;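 also: M-CSF protein amount quantified by ELISA after 24 h exposure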
[6] = read-out: Low-density lipoprotein receptor (LDLR), LDLR (gene 3949); assay: BSK_CASM3C_LDLR: BioMAP Diversity Plus: CASM3C Assay for Low-density lipoprotein receptor (LDLR) Biomarker Activity (AID 2283045); details: primary human coronary artery smooth muscle cells; actives raise or lower the signal;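 also: LDLR protein level on the cell surface quantified by ELISA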
[7] = read-out: Monocyte Chemoattractant Protein-1 (MCP1), CCL2 (gene 6347); assay: BSK_CASM3C_MCP1: BioMAP Diversity Plus: CASM3C Assay for Monocyte Chemoattractant Protein-1 (MCP1) Biomarker Activity (AID 2283046); details: primary human coronary artery smooth muscle cells; actives raise or lower the signal;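 also: MCP-1 level quantified by ELISA 24 h after dosing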
[8] = BSK_CASM3C_Proliferation: Cell Proliferation Assessment in the BioMAP Diversity Plus: CASM3C Assay (AID 2283047); details: primary human coronary artery smooth muscle cells;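 also: sulforhodamine B total protein stain as relative cell number at 560 nm; sub-confluent cells exposed 48 h before staining; fitted both ways against DMSO so gain or loss of cell number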
[9] = read-out: Monokine induced gamma interferon (MIG), CXCL9 (gene 4283); assay: BSK_CASM3C_MIG: BioMAP Diversity Plus: CASM3C Assay for Monokine induced gamma interferon (MIG) Biomarker Activity (AID 2283048); details: primary human coronary artery smooth muscle cells; actives raise or lower the signal;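 also: MIG protein level measured by ELISA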
[10] = read-out: serum amyloid A (SAA), SAA1 (gene 6288); assay: BSK_CASM3C_SAA: BioMAP Diversity Plus: CASM3C Assay for serum amyloid A (SAA) Biomarker Activity (AID 2283049); details: primary human coronary artery smooth muscle cells; actives raise or lower the signal;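 also: SAA protein level quantified by ELISA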
[11] = BSK_CASM3C_SRB: Viability Assessment in the BioMAP Diversity Plus: CASM3C Assay (AID 2283050); details: primary human coronary artery smooth muscle cells;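 also: total protein by SRB staining as cytotoxicity measure in parallel cultures; cells exposed to compound for 24 h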
[12] = read-out: Thrombomodulin, THBD (gene 7056); assay: BSK_CASM3C_Thrombomodulin: BioMAP Diversity Plus: CASM3C Assay for Thrombomodulin Biomarker Activity (AID 2283051); details: primary human coronary artery smooth muscle cells; actives raise or lower the signal;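 also: thrombomodulin protein level measured by ELISA 24 h after dosing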
[13] = read-out: Tissue Factor, F3 (gene 2152); assay: BSK_CASM3C_TissueFactor: BioMAP Diversity Plus: CASM3C Assay for Tissue Factor Biomarker Activity (AID 2283052); details: primary human coronary artery smooth muscle cells; actives raise or lower the signal;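 also: cell surface tissue factor protein level read by ELISA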
[14] = read-out: Interferon-gamma inducible Protein 10 (IP10), CXCL10 (gene 3627); assay: BSK_hDFCGF_IP10: BioMAP Diversity Plus: hDFCGF Assay for Interferon-gamma inducible Protein 10 (IP10) Biomarker Activity (AID 2283053); details: primary human foreskin fibroblasts; actives raise or lower the signal
Procedure, shortened: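 IP-10 levels, quantified by ELISA, are taken from human foreskin fibroblast cultures 24 h after chemical treatment, with DMSO serving as negative control and baseline for bidirectional analysis.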

[15] = read-out: Urokinase-type plasminogen activator receptor (uPAR), PLAUR (gene 5329); assay: BSK_CASM3C_uPAR: BioMAP Diversity Plus: CASM3C Assay for Urokinase-type plasminogen activator receptor (uPAR) Biomarker Activity (AID 2283054); details: primary human coronary artery smooth muscle cells; actives raise or lower the signal;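 also: cell-surface uPAR protein level quantified by ELISA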
[16] = read-out: Vascular cell adhesion molecule 1 (VCAM1), VCAM1 (gene 7412); assay: BSK_CASM3C_VCAM1: BioMAP Diversity Plus: CASM3C Assay for Vascular cell adhesion molecule 1 (VCAM1) Biomarker Activity (AID 2283055); details: primary human coronary artery smooth muscle cells; actives raise or lower the signal;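 also: VCAM-1 protein level quantified by ELISA on the cells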
[17] = read-out: Epidermal growth factor receptor (EGFR), EGFR (gene 1956); assay: BSK_hDFCGF_EGFR: BioMAP Diversity Plus: hDFCGF Assay for Epidermal growth factor receptor (EGFR) Biomarker Activity (AID 2283057); details: primary human foreskin fibroblasts; actives raise or lower the signal
Procedure, shortened: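 Measured by ELISA: EGFR levels on primary human foreskin fibroblasts 24 h after chemical treatment, analysed relative to DMSO with bidirectional fitting.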

[18] = BSK_hDFCGF_Proliferation: Cell Proliferation Assessment in the BioMAP Diversity Plus: hDFCGF Assay (AID 2283059); details: primary human foreskin fibroblasts;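 also: curves fitted for both rise and fall of signal versus DMSO baseline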
Procedure, shortened: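 Primary human foreskin fibroblasts, sub-confluent; […]; 10% TCA fix, 0.1% SRB stain, A560 total protein. Gain/loss fitted bidirectionally vs DMSO control.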

[19] = read-out: Collagen III, COL3A1 (gene 1281); assay: BSK_hDFCGF_CollagenIII: BioMAP Diversity Plus: hDFCGF Assay for Collagen III Biomarker Activity (AID 2283056); details: primary human foreskin fibroblasts; actives raise or lower the signal
Procedure, shortened: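 ELISA read-out of collagen III from human skin fibroblast cultures sampled 24 h post-dosing. Values were derived by bidirectional fitting relative to the DMSO vehicle control.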

[20] = read-out: Interleukin-8 (IL8), CXCL8 (gene 3576); assay: BSK_hDFCGF_IL8: BioMAP Diversity Plus: hDFCGF Assay for Interleukin-8 (IL8) Biomarker Activity (AID 2283058); details: primary human foreskin fibroblasts; actives raise or lower the signal
Procedure, shortened: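 Cells used are human skin primary fibroblasts. Chemical is added, cultures run 24 h, then IL-8 is quantified by ELISA, and gain or loss versus DMSO control is fitted in both directions.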

Measured: AC50

Nc1nc(N)nc(-c2ccccc2)n1
active: [13] 0.0609 µM | [16] 0.268 µM
inactive: [1] | [2] | [3] | [4] | [5] | [6] | [7] | [8] | [9] | [10] | [11] | [12] | [13] | [14] | [15] | [16] | [17] | [18]

Fc1ccc(Br)cc1
not listed: [14] | [20]
inactive: all other assays above

Nc1ccc(C(=O)O)cc1
not listed: [19] | [20]
inactive: all other assays above

Oc1c(Cl)cc(Cl)c(Cl)c1Cl
active: [1] 0.383 µM | [16] 3.97 µM | [19] 10.4 µM | [18] 27.7 µM
not listed: [14] | [20]
inactive: all other assays above

COc1ccc(C(=O)c2ccccc2)c(O)c1
active: [13] 20 µM
not listed: [14] | [19] | [20]
inactive: all other assays above

C=CC(=O)NC(C)(C)C
not listed: [14] | [19] | [20]
inactive: all other assays above

CC1(C)CC(O)CC(C)(C)N1[O]
not listed: [14] | [19] | [20]
inactive: all other assays above

c1ccc2sc(SSN3CCOCC3)nc2c1
inactive: [6] | [12] | [20]
active: [1] 12 µM | [2] 12.5 µM | [3] 20 µM | [4] 4.62 µM | [5] 6.94 µM | [7] 8.56 µM | [8] 2.19 µM | [9] 15.8 µM | [10] 5.46 µM | [11] 20 µM | [13] 10.6 µM | [15] 6.71 µM | [16] 4.44 µM | [17] 7.7 µM | [18] 1.41 µM

CCCCCCOC(=O)CCCCC(=O)OCCCCCC
not listed: [14] | [20]
inactive: all other assays above

O=C1CCCCCCCCCCCN1
not listed: [14] | [19] | [20]
inactive: all other assays above

CCC1(C)C(=O)N(Cl)C(=O)N1Cl (configuration not stated)
not listed: [14] | [19]
inactive: all other assays above

CC/C=C\C/C=C\C/C=C\CCCCCCCC(=O)OC
inactive: [17]
active: [1] 31.5 µM | [2] 9.51 µM | [3] 32.2 µM | [4] 12.1 µM | [5] 22.6 µM | [6] 28.7 µM | [7] 29.7 µM | [8] 8.6 µM | [9] 29.3 µM | [10] 26 µM | [11] 15.2 µM | [12] 36.2 µM | [13] 13.9 µM | [15] 29.7 µM | [16] 14.8 µM | [18] 1.68 µM

CCN1CN(CC)CN(CC)C1
not listed: [14] | [20]
inactive: all other assays above

COC(OC)(C(=O)c1ccccc1)c1ccccc1
not listed: [14] | [19] | [20]
inactive: all other assays above

CCOC(=O)C1=NOC(c2ccccc2)(c2ccccc2)C1
active: [16] 20 µM
not listed: [14] | [19] | [20]
inactive: all other assays above

O=C(O)C(F)(F)C(F)(F)C(F)(F)C(F)(F)C(=O)O
not listed: [14] | [19] | [20]
inactive: all other assays above

c1ccc2c(c1)[nH]c1ccccc12
not listed: [14] | [19] | [20]
inactive: all other assays above

O=C(Oc1ccccc1)c1ccccc1C(=O)Oc1ccccc1
active: [18] 24 µM
not listed: [14] | [19]
inactive: all other assays above

CCOC(=O)/C=C\C(=O)OCC
not listed: [14] | [20]
inactive: all other assays above

CCCCCCCCCCCC(C)=O
active: [5] 35.9 µM | [7] 36.8 µM | [8] 20 µM | [11] 20 µM | [13] 0.82 µM | [15] 20 µM | [18] 24.6 µM
not listed: [14] | [19] | [20]
inactive: all other assays above

Cc1c(O)cccc1O
not listed: [14] | [19]
inactive: all other assays above

Oc1ccc(/C=C/c2cc(O)cc(O)c2)cc1
active: [1] 13.6 µM | [8] 10.5 µM | [10] 15.9 µM | [13] 7.96 µM | [18] 17.5 µM
not listed: [14] | [19] | [20]
inactive: all other assays above

CC(C)[N+](C)(CCOC(=O)C1c2ccccc2Oc2ccccc21)C(C)C
active: [18] 0.471 µM
not listed: [14] | [19]
inactive: all other assays above

CC(C)c1cccc(C(C)C)c1N
not listed: [14] | [19] | [20]
inactive: all other assays above

CC=C(C)C=CC=C(C)C
active: [2] 3.97 µM | [4] 3.97 µM | [5] 0.46 µM | [8] 24 µM | [13] 3.97 µM | [16] 16.8 µM | [18] 15.7 µM
not listed: [14] | [19]
inactive: all other assays above

CC=C(C)C(C)=O
active: [12] 3.97 µM | [18] 20 µM
not listed: [14] | [19] | [20]
inactive: all other assays above

CC(CCC(=O)O)(c1ccc(O)cc1)c1ccc(O)cc1
not listed: [14] | [19] | [20]
inactive: all other assays above

C=C(C)C(=O)OCCCCCCCCCCCC
active: [18] 11.7 µM
not listed: [14] | [20]
inactive: all other assays above
